In the library only some 2.9% were active in any assay of this set; here they are far more common.
proKLK7 act – proKLK7 (human) activation, primary screen; P49862; purified proKLK7, EDANS-DABCYL substrate fluorescence; 100% is mature enzyme control, 0% vehicle; activation, % at 7 µM; actives 0.9% (n = 370,000);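 active means activation above the mean of all tested compounds plus 3 SD, computed per campaign excluding outliers beyond control limits, cut at about 13% in these data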
ADAM10 inh – ADAM10 inhibition, QFRET primary screen; actives 0.62% (n = 370,000); recombinant ADAM10, EDANS/DABCYL FRET peptide cleavage, 3 h; inhibition, % at 7 µM;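 active means inhibition above a per-campaign cutoff equal to the mean of compounds falling between control-based bounds plus 3 SD, cut at about 20% in these data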
ADAM17 inh – inhibits human ADAM17. AID 720648. recombinant ADAM17, EDANS/DABCYL FRET peptide cleavage. actives 0.83% (n = 370,000). inhibition, % at 6.95 µM. P78536;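 active means inhibition above the mean of compounds lying between control limits plus 3 SD, set per campaign, cut at about 8.5% in these data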
Target sequence (P78536 215-824 limits assumed): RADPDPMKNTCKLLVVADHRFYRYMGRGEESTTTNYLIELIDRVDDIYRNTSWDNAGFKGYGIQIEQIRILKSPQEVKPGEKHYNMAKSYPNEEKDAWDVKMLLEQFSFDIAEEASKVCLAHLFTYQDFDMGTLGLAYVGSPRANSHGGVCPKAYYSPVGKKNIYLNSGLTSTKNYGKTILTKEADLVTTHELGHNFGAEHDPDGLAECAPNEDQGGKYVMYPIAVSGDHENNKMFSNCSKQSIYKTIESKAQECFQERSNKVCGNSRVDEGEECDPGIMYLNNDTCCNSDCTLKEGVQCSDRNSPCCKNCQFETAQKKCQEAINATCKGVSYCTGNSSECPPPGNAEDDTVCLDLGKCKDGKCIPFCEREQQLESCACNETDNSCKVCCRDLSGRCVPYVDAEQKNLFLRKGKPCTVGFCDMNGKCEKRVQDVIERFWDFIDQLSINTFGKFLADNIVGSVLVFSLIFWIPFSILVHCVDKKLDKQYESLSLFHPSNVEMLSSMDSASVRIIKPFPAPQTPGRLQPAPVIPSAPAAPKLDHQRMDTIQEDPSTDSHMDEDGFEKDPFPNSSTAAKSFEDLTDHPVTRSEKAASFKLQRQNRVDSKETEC
PLCb3 inh – blocks human PLC-beta3 enzyme activity; Q01970; Purified PLC-beta3, fluorogenic substrate, fluorescence; inhibition, % at 12.2 µM; actives 0.18% (n = 370,000); AID 720704; in the data active means inhibition above about 11%
PLCg1 inh – PLC-gamma1 (human) inhibition, primary screen; actives 0.84% (n = 370,000); inhibition, % at 12.2 µM; purified PLC-gamma1, fluorogenic substrate, fluorescence; in the data active means inhibition above about 9.5%
ADAM10 confirm – confirmation of inhibitors of human ADAM10; shares compounds with ADAM10 inh; ADAM10 QFRET peptide cleavage, EDANS fluorescence; inhibition, % at 6.95 µM; actives 1% (n = 2,100);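 active means inhibition above about 20% chosen separately for each screening run, limit read from the data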
ADAM17 counter – ADAM17 inhibition, counter-screen for ADAM10 exosite hits; inhibition, % at 6.95 µM; actives 0.5% (n = 2,100); shares compounds with ADAM10 inh; ADAM17 QFRET peptide cleavage, EDANS fluorescence;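 active means mean triplicate inhibition above the solvent-only control wells' mean plus 3 SD, cut at about 12% in these data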
ADAM10 ctr – ADAM10 inhibition, counter-screen for ADAM17 exosite hits | actives 47% (n = 2,900) | shares compounds with ADAM17 inh | recombinant ADAM10, EDANS/DABCYL FRET peptide cleavage, 3 h | inhibition, % at 6.95 µM;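 active means mean inhibition over the triplicate runs exceeds the activity threshold set in the earlier primary screen, cut at about 20% in these data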
ADAM17 confirm – confirmation of inhibitors of human ADAM17 | shares compounds with ADAM17 inh | recombinant ADAM17, EDANS/DABCYL QFRET peptide cleavage | inhibition, % at 6.95 µM | actives 65% (n = 2,900);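 active means mean inhibition across replicates above the hit cutoff set in the primary screen, cut at about 8.5% in these data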
A number is an active result; - = inactive; . = not tested or not shown.

SMILES	proKLK7 act	ADAM10 inh	ADAM17 inh	PLCb3 inh	PLCg1 inh	ADAM10 confirm	ADAM17 counter	ADAM10 ctr	ADAM17 confirm
COC(=O)C1=C(c2cccc(OCc3ccccc3)c2)C[C@@H]2CC[C@H]1N2C(=O)NCc1cccc(OC)c1	-	-	-	-	-	.	.	.	.
Cc1cc(N=Nc2ccccc2C)ccc1N	-	23	-	-	9.6	-	-	.	.
COC(=O)C1=C(c2ccc(F)cc2OCc2ccccc2)C[C@@H]2CC[C@H]1N2C(=O)NCc1ccc(N(C)C)cc1	-	20	9.7	-	-	-	-	-	-
O=C(CN1CCOCC1)c1cccc2ccccc12	-	-	-	-	-	.	.	.	.
CC1C(c2ccccc2)OC(=O)N1C (stereo not given)	-	-	-	-	-	.	.	.	.
CCOc1c(Cl)cc(CNCCc2c[nH]c3ccccc23)cc1OC	-	-	-	-	-	.	.	.	.
COC(=O)C1=C(c2ccc(Cl)c(C(F)(F)F)c2)C[C@@H]2CC[C@H]1N2C(=O)NCc1ccc2c(c1)OCO2	-	-	-	-	-	.	.	.	.
COc1ccc(-n2nnnc2C(c2ccccc2OC(F)(F)F)N2CCC(n3c(=O)[nH]c4ccccc43)CC2)cc1 (stereo not given)	-	30	10	-	-	-	-	34	20
C[C@@H]1CN([C@@H](C)CO)C(=O)CCCn2cc(nn2)CO[C@H]1CN(C)C(=O)Oc1cccc2ccccc12	-	-	-	-	-	.	.	.	.
CCOC(=O)C1C2c3ccccc3O[C@@]1(C)N=C1SCC(=O)N12 (stereo not given in full)	-	-	-	-	-	.	.	.	.
Cc1ccc(NP(=O)(Oc2ccccc2F)Oc2ccccc2F)cc1C	-	26	9.6	-	-	-	-	23	12
CC(=O)C1CCC2C3CCC4CC(O)CCC4(C)C3C(O)CC12C (stereo not given)	-	-	-	-	-	.	.	.	.
COc1ccc(-n2nnnc2C(c2ccccc2OC(F)(F)F)N2CCC3(CC2)C(=O)NCN3c2ccccc2)cc1 (stereo not given)	-	25	9.4	-	-	-	-	31	15
O=C1C=CC(=O)C2C1C1(Cl)C(Cl)=C(Cl)C2(Cl)C1(Cl)Cl (stereo not given)	-	27	-	-	-	-	-	.	.
COC(=O)C1=C(c2cccc(OCc3ccccc3)c2)C[C@@H]2CC[C@H]1N2C(=O)NCCOc1ccc(OC)cc1	-	26	10	-	-	-	-	-	14
COC(=O)C1=C(c2ccc(-c3ccccc3)c(F)c2)C[C@@H]2CC[C@H]1N2C(=O)NCCOc1ccc(OC)cc1	-	40	22	-	-	-	-	21	12
COC(=O)C1=C(c2ccc(F)cc2OCc2ccccc2)C[C@@H]2CC[C@H]1N2C(=O)NCc1cccc(C(F)(F)F)c1	-	24	16	-	-	-	-	-	13
Nc1ccc(N2CCN(Cc3ccccc3Cl)CC2)c(Cl)c1	-	22	-	-	-	-	-	.	.
CCOc1cc(CNCCc2c[nH]c3ccccc23)cc(Cl)c1OCC	-	27	14	12	12	-	-	-	-
COC(=O)C(O)(c1ccc(NC(=S)NC(=O)c2ccc(Cl)cc2Cl)c(C)c1)C(F)(F)F (stereo not given)	-	23	11	-	-	-	-	35	18
CC(C)C[C@@H]1COc2cc(N3CCN(C)CC3)ccc2S(=O)(=O)N1	-	-	-	-	-	.	.	.	.
CCOC(=O)c1c(C)n(Cc2ccccc2)c2ccc(OCC(O)Cn3nc(C)cc3C)cc12 (stereo not given)	-	33	12	-	-	-	-	.	.
COc1ccc(-c2ccc3c(c2)CN(C(=S)NCCc2ccccc2)Cc2cnnn2-3)cc1	-	-	-	-	-	.	.	.	.
COC(=O)C1=C(c2ccc(F)cc2OCc2ccccc2)C[C@@H]2CC[C@H]1N2C(=O)NCCc1ccc(F)cc1	-	27	11	-	-	-	-	29	13
CCOC(=O)c1cccc(C2=C(CNC(=O)c3cccnc3)[C@H]3CC[C@@H](C2)N3Cc2ccccc2)c1	-	-	-	-	-	.	.	.	.
SMILES	proKLK7 act	ADAM10 inh	ADAM17 inh	PLCb3 inh	PLCg1 inh	ADAM10 confirm	ADAM17 counter	ADAM10 ctr	ADAM17 confirm
CCOC(=O)[C@@H]1[C@H]2COc3ccc(Br)cc3[C@@H]2N2C(=O)N(c3cccc(C)c3)C(=O)[C@]12C	-	20	-	-	-	-	-	.	.
FC(F)(F)c1ccc(-c2ccc3c(c2)CNCc2cnnn2-3)cc1	-	-	-	-	-	.	.	.	.
COC(=O)C(O)(c1ccc(NC(=S)NC(=O)c2ccc(Cl)cc2Cl)cc1)C(F)(F)F (stereo not given)	-	-	-	-	-	.	.	.	.
Clc1ccc([C@H]2CC3CCC2N3)cn1 (stereo not given in full)	-	-	-	-	-	.	.	.	.
Cc1c(C(=O)c2cccc3ccccc23)c2cccc3c2n1[C@H](CN1CCOCC1)CO3	-	20	-	-	-	-	-	.	.
O=C(CNC(=O)OCc1ccccc1)Nc1ccc(Br)cc1C(=O)c1ccccc1	-	20	-	-	-	-	-	.	.
O=C(CNC(=O)OCc1ccccc1)NCC(=O)Nc1ccc(Br)cc1C(=O)c1ccccc1	-	-	-	-	-	.	.	.	.
CCOC(=O)C(O)(c1ccc(N(CC)S(=O)(=O)c2ccccc2)cc1)C(F)(F)F (stereo not given)	-	27	14	-	-	-	-	-	-
COc1ccc(-n2nnnc2C(c2ccccc2)N2CCC3(CC2)C(=O)NCN3c2ccccc2)cc1 (stereo not given)	-	-	-	-	-	.	.	.	.
CCC(c1nnnn1-c1ccc(OC)cc1)N1CCC(n2c(=O)[nH]c3ccccc32)CC1 (stereo not given)	-	-	-	-	-	.	.	.	.
Cc1ccc(OC(=O)N(C)C[C@H]2OCc3cnnn3CCCC(=O)N([C@@H](C)CO)C[C@H]2C)cc1	-	-	-	-	-	.	.	.	.

Source: PubChem (The Scripps Research Institute Molecular Screening Center)
